# Assay outcomes from PubChem BioAssay.
# HPGD block = HPGD (human) dehydrogenase inhibition; purified HPGD, NADH fluorescence kinetic, PGE2 substrate; Potency, µM, without a hit: top-dose activity change, negative = inhibition, actives largely listed as inhibitors; 150,000 tested, 4.3% active; active = well fitted inhibition curve with a large enough effect, not every such curve was filed as active; inconclusive = small, poorly fitted or top-dose-only effect, or another doubt; inactive = no such curve, though single readings can be large or run the other way
# Target sequence (P15428 whole entry, looked up): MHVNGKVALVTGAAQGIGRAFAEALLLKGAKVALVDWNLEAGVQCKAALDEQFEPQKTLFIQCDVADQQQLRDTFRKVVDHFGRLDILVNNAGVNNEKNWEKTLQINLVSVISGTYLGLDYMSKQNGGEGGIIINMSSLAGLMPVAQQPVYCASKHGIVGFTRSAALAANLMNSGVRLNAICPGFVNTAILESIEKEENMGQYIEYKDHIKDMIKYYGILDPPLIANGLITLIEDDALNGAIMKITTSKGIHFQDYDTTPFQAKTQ
#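 20 nM HPGD preincubated 15 min at room temperature with compound in 50 mM Tris-HCl pH 8, 0.01% Tween 20. Started with 1 mM NAD+ and 30 uM prostaglandin E2; NADH fluorescence (360/450 nm) read 5 times over 30-s intervals, last minus first.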
# 12-hLO inh = blocks human 12-lipoxygenase activity; 150,000 tested, 0.12% active; purified 12-hLO, xylenol orange hydroperoxide absorbance; AID 1452; Potency, µM (doses to about 57.1 µM), for the others: top-dose activity change, negative = inhibition, hits mostly inhibitors; P18054; note: nearly all actives have a fitted effect of over 55% in size
#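 Hydroperoxide output read as Fe(III)-xylenol orange absorbance, 573-to-405 nm ratio, after 30 min reaction with 40 uM arachidonic acid. Enzyme: 150 nM purified human 12hLO, 15 min compound preincubation; 25 mM Hepes pH 7.0, room temperature.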
# p53ts 32C tox = p53ts cell cytotoxicity, permissive temperature | H1299-p53A138V at 32C, ATP luminescence viability, 24 h | Potency, µM (doses to about 46.1 µM), inactives show top-dose activity change, negative = cytotoxicity, hits mostly cytotoxic | 130,000 tested, 0.93% active;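 note: 0% = DMSO and -100% = full killing by reference compound; nearly all actives have a fitted effect of over 55% in size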
#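 ATP-content luminescence (ATPlite) read-out after 24 h compound exposure at 32C in H1299-p53A138V cells (600/well). Tested up to 46 uM. Normalized to DMSO (0%) and 100 uM tamoxifen (100% killing); Hill-fit AC50.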
# p53ts 39C kill = p53ts cell cytotoxicity, nonpermissive temperature. H1299-p53A138V viability at 39C, ATP luminescence, 24 h. Potency, µM (highest dose often 46.1 µM), for inactives: top-dose activity change, negative = cell killing, hits mostly cytotoxic. 130,000 tested, 1.5% active. AID 902; note: nearly all actives have a fitted effect of over 55% in size
# The depositor's hits bear a star; ? = inconclusive; · = no result shown; ! = repeats disagree; [ ] = another dose, or the depositor's remark. Hits are enriched below; roughly 4.4% of the tested compounds scored in any of these assays. Unless noted, calls come from the whole dose curve; as a rule, active = well fitted curve in the direction sought with a large enough effect; inconclusive = small, poorly fitted or top-dose-only effect, or another doubt; inactive = no such curve, though single readings can be large; an effect the other way counts as inactive or inconclusive. Unless noted, % is set by controls: 0 for no effect and ±100 for the full control effect; potency is the fitted concentration of half-maximal effect.
SMILES,HPGD block,12-hLO inh,p53ts 32C tox,p53ts 39C kill
COc1ccc2oc(-c3ccc(O)cc3)cc(=O)c2c1,?,1.5%,5.01µM*,7.94µM*
Cc1nnc(SCc2nnc(-c3ccccc3Br)o2)n1-c1ccccc1,-29.2%,2.5%,4.4%,-14.0%
CC(=O)c1cc(-c2ccc(F)cc2)n(CC(=O)NCc2ccc(C)cc2)c1C,·,·,-5.4%,10.4%
Nc1c2c(nc3ccccc13)CCC[C@H]2O,·,-1.7%,-7.2%,10.6%
COc1cccc(-n2nnc3c(=O)n(Cc4ccc(F)cc4)cnc32)c1,28.2µM*,-11.3%,4.9%,2.4%
O=C(O)Cn1c(SCc2cccc3ccccc23)nc2ccccc21,25.1µM*,6.7%,·,·
O=S(=O)(NCC(Nc1ccc(Cl)cc1)c1ccccc1)c1ccccc1 (stereo not drawn),-5.4%,-5.8%,?,22.4µM*
Cc1cc(C(=O)NCc2cccnc2)no1,-8.5%,1.8%,2.6%,-9.1%
O=C(O)CSc1nc2ccc(Cl)cc2[nH]1,-12.6%,4.1%,5.5%,-12.4%
COC(=O)N1[C@H]2CC[C@@]3(C)C=C(C)O[C@]1(C)C3c1ccccc12,-1.8%,·,·,·
O=C(C1CCC(CNc2c(N3CCOCC3)c(=O)c2=O)CC1)N1CCN(c2ccccc2)CC1 (stereo not drawn),-18.0%,-1.6%,-0.1%,2.6%
CN1CC[C@H](CN2c3ccccc3Sc3ccccc32)C1,-5.6%,4.2%[11.4 µM],0.1%[9.22 µM],-9.4%[9.22 µM]
O=C1C=C(Nc2ccc(Cl)cc2)CC(c2ccc(Cl)cc2)C1 (stereo not drawn),31.6µM*,-1.1%,·,·
COc1ccc(-n2c(=O)c3c(c4cc(OC)ccc4n3C)n(Cc3cccc(OC)c3)c2=O)cc1,·,·,2.9%,-0.6%
CCOC(=O)Cc1csc(SCC(=O)NC2CCCCC2)n1,?,-1.7%,·,·
O=c1[nH]c(NCc2ccccc2)nc2c1CCCC2,12.6µM*,7.0%,4.2%,11.4%
O=Nc1ccc2oc(=O)ccc2c1,15.8µM*,-11.2%,13.2%,55.8%
COc1cccc(CS(=O)(=O)c2ccccc2)c1,-1.7%,·,·,·
Cc1ccc(CN(Cc2ccco2)C(=O)c2ccccc2Br)o1,·,·,4.1%,-21.5%
COc1ccc(C2OC3C(CO)OC(n4cnc5c(=O)[nH]c(N)nc54)C3O2)cc1 (stereo not drawn),15.8µM*,6.6%,4.3%,2.5%
C1=C(c2ccccc2)CCN(c2nc3ccccc3n3cnnc23)C1,14.1µM*,3.9%,-2.2%,1.2%
COc1cc(C=O)ccc1OCCOCCOc1ccc(Cl)cc1,-28.9%,-2.4%,·,·
CCN(CC)C(=O)CSc1nc(N)c2c3c(sc2n1)CC(C)CC3 (stereo not drawn),14.1µM*,-1.3%,·,·
COC(=O)c1ccc(SCC(=O)NC2CCCC2)c([N+](=O)[O-])c1,35.5µM*,-1.3%,·,·
CCCCN(CC)S(=O)(=O)c1ccc(C(=O)Nc2nnc(-c3cccs3)o2)cc1,-21.7%,-13.8%,?,12.6µM*
SMILES,HPGD block,12-hLO inh,p53ts 32C tox,p53ts 39C kill
N#Cc1c(NC(=S)NC(=O)C2CCCC2)sc2c1CCCCC2,·,-0.5%,·,·
CC(NC(=O)C1CCCC1)C1CC2CCC1C2 (stereo not drawn),28.2µM*,2.7%,·,·
C=CC1=C2C=C(C3CC3)N(Cc3ccc4c(c3)OCO4)C=C2C(=O)C(C)(OC(=O)c2ccco2)C1=O (stereo not drawn),-7.6%,-3.3%[11.4 µM],·,·
O=C(O)C1CC(=O)N(c2ccc(OCc3c(F)cccc3Cl)cc2)C1 (stereo not drawn),1.58µM*,0.2%,-2.7%,2.2%
N#CCc1ccc(C(=O)c2ccccc2)s1,28.2µM*,0.8%,·,·
COc1ccc(NC(=O)C2CCC(CNc3c(N4CCCCC4)c(=O)c3=O)CC2)cc1OC (stereo not drawn),-18.4%,2.5%,·,·
C=CC1=C2C=C(C3CC3)N(CCCOC(C)C)C=C2C(=O)C(C)(OC(=O)c2ccco2)C1=O (stereo not drawn),-6.6%,3.8%[11.4 µM],·,·
Cc1nnc(SC(C)C(=O)Nc2ccc3c(c2)OCCO3)s1 (stereo not drawn),-16.6%,2.0%,-0.5%,2.5%
Cc1cc2nc(-c3ccc(NC(=O)c4ccccc4F)cc3)oc2cc1C,·,·,-5.0%,-2.2%
COc1ccc2c(c1)C(c1ccc(C)cc1)CC(=O)O2 (stereo not drawn),-3.5%,-1.3%[0.00818 µM],·,·
COCCn1c(=O)c(-c2cccs2)nc2cnc(Oc3ccc(OC)cc3)nc21,?,-4.9%,-3.5%,2.2%
COc1cc(-c2nnc(-c3cc(OC)c(OC)c(OC)c3)o2)cc(OC)c1OC,?,4.4%,-5.5%,-15.2%
COc1ccc(-c2cc(=O)c3cc(OC)ccc3o2)cc1,?,6.3%,?,?
CCOC(=O)c1c(C)oc2c1c(C(c1cccnc1)N1CCOCC1)c(O)c1ccccc12 (stereo not drawn),22.4µM*,?,·,·
COCc1c(C)cc(C)c(/C=N/O)c1C,14.1µM*,4.5%,1.7%,15.8%
CC(NC(=O)c1cccc(Nc2nc3ccccc3n3nnnc23)c1)c1ccccc1 (stereo not drawn),·,·,-3.7%,·
CCCCN(CC)C(=O)CSc1nc2c(sc3ccccc32)c(=O)n1CCc1ccccc1,·,·,1.5%,-13.5%
CC(CSc1nc2ccccc2s1)Cn1c(N2CCCC2)nc2c1c(=O)[nH]c(=O)n2C (stereo not drawn),22.4µM*,3.5%,0.3%,1.4%
O=C(CCc1c[nH]c2ccccc12)NCC1CCCO1 (stereo not drawn),14.1µM*,-2.0%,0.5%,3.2%
COC(=O)c1ccc(SCC(=O)N2CCC(C)CC2)c([N+](=O)[O-])c1,-17.4%,-1.7%,·,·
Cc1cc2nc(-c3cccc(NC(=O)C(C)C)c3C)oc2cc1C,·,·,?,0.126µM*
CCCCCCCC#Cc1ccccc1/C=N/S(=O)c1ccc(C)cc1 (stereo not drawn),12.6µM*,?,2.7%[9.22 µM],0.6%[9.22 µM]
Cc1noc(C)c1COC(=O)CCCOc1ccc(Cl)cc1Cl,17.8µM*,-17.0%,-3.1%,-0.1%
Cc1ccc(Cn2c(C)c3cnn(CC(=O)N4CCN(c5ccc(F)cc5)CC4)c(=O)c3c2C)cc1,·,·,1.4%,-15.0%
COc1ccc(NC(=O)C=C(C)C)cc1Cl,17.8µM*,-14.9%,?,?
SMILES,HPGD block,12-hLO inh,p53ts 32C tox,p53ts 39C kill
O=C1c2ccccc2C(O)N1Cc1ccc2c(c1)OCO2 (stereo not drawn),15.8µM*,-1.4%,-2.5%,0.7%
CCc1ccc(NC(=O)COC(=O)CN2C(=O)COc3ccccc32)cc1,-11.2%,-1.7%,·,·
CN(C(=O)c1cc2c(=O)oc3ccccc3c2s1)c1ccc(F)cc1,·,·,0.6%,-16.8%
O=[N+]([O-])c1ccccc1/C=N/N1CCN(c2ccc(Cl)cc2)CC1,-3.9%,-18.8%,·,·
Cc1cccc(NC(=O)Cc2coc3ccc4ccccc4c23)n1,15.8µM*,-6.7%,·,·
Cc1ccsc1/C=N/n1c(-c2ccccc2)n[nH]c1=S,12.6µM*,-1.6%,·,·
CN(NC(=S)Nc1ccc(OC(F)F)cc1)C(=S)Nc1ccc(OC(F)F)cc1,17.8µM*,-4.5%,9.0%,15.3%
C[C@@](Cc1ccc(O)c(O)c1)(NN)C(=O)O,22.4µM*!,-6.3%,-13.3%,-10.8%
CC(=O)N1c2ccccc2C(=O)C1N1CCN(c2ccccc2F)CC1 (stereo not drawn),·,·,-1.3%,-26.3%
COc1ccccc1N(CC(=O)NCCSc1ccccc1)S(=O)(=O)c1ccc(C)cc1,·,·,-1.8%,-4.3%
O=[N+]([O-])c1c(NCCCO)cc(Sc2nc3ccccc3s2)c2nonc12,2.82µM*,-8.5%,·,·
COc1cccc(-c2cc(N(C)Cc3ccco3)ncn2)c1,·,·,?,12.6µM*
CC1CC(C)CN(C(=O)c2ccc3c(=O)n(Cc4ccc5c(c4)OCO5)c(=S)[nH]c3c2)C1 (stereo not drawn),15.8µM*,-18.4%,·,·
